Source: PubChem BioAssay (National Center for Advancing Translational Sciences (NCATS))
RORg inh = blocks mouse ROR gamma transcriptional activity | Drosophila S2 Gal4-RORgamma UAS-luciferase reporter, 20 h | AID 2551 | hit rate 5.4% among 310,000 | P51450 | Potency, µM (doses to about 53.6 µM), for the others: top-dose activity change, negative = inhibition, actives largely listed as inhibitors; further: nearly all actives have a fitted effect of over 60% in size
Target sequence (P51450 whole entry, looked up, the tested form may be a part): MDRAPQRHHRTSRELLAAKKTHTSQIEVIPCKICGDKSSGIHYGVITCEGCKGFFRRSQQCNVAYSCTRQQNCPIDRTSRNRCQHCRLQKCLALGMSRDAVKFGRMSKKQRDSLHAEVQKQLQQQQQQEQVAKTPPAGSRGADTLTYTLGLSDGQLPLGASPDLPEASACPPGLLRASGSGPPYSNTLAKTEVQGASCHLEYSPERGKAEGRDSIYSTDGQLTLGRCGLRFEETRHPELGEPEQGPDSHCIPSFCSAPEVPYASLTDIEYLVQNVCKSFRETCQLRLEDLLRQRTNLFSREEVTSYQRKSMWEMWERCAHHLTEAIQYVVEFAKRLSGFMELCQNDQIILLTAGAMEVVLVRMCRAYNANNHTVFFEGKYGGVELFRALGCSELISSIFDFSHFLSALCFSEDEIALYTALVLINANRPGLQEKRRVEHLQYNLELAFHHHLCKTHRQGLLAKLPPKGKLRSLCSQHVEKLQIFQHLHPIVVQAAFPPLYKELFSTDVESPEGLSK
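Stable Schneider cell line, Gal4 DNA-binding domain fused to ROR gamma, UAS-luciferase. Cmpd 1 hr RT → CuSO4 700 uM final → 20 hr RT → luciferase reagent 10 min → luminescence.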
KinaseGlo FLuc = Kinase-Glo luciferase inhibition (counter-screen) | Potency, µM (top dose mostly 38.3 µM), for the others: top-dose activity change, negative = inhibition, actives largely listed as inhibitors | Kinase-Glo luciferase, ATP luminescence, 8 min | hit rate 0.28% among 200,000; further: nearly all actives have a fitted effect of over 60% in size
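Substrate mix (final 50 mM imidazole pH 7.2, 50 mM KCl, 7 mM MgCl2, 10 uM ATP, 0.01% Tween 20, 0.05% BSA) plus pin-tool compound, then Kinase-Glo detection mix; 8 min ambient, luminescence read.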
Gal4-VP16 FLuc = counter-screen for ROR gamma inhibitors: Gal4-VP16 reporter | Potency, µM (titrated, usually from 53.6 µM), for the others: at the top dose activity, negative = inhibition, hits mostly inhibitors | AID 2546 | Drosophila S2 Gal4-VP16 UAS-luciferase, luminescence, 20 h | hit rate 3.5% among 310,000;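 further: Gal4-VP16 expression switched on by copper sulfate through the metallothionein promoter; nearly all actives have a fitted effect of over 50% in size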
Active calls of the source: *; ? = inconclusive; · = no result shown; [ ] = another dose, or the depositor's remark. Only some compounds are listed: those with a hit (about 6.4% of all), similar ones and a draw of the others. The call rests on the fitted dose curve; in most records, active means well fitted curve in the direction sought with a large enough effect; inconclusive means small, poorly fitted or top-dose-only effect, or another doubt; inactive means no such curve, though single readings can be large; an effect the other way counts as inactive or inconclusive. On the % scale 0 is the no-effect control and ±100 the full control effect; potency means the concentration at half of the fitted maximal effect.

SMILES	RORg inh	KinaseGlo FLuc	Gal4-VP16 FLuc
CCC(=O)Nc1ccc(C(=O)N/N=C/c2ccc([N+](=O)[O-])cc2)cc1	?	-1.6%	-0.7%
COCCN(C(=O)COC(=O)c1oc2ccc(OC)cc2c1C)c1c(N)n(Cc2ccccc2)c(=O)[nH]c1=O	-8.4%	·	1.8%
CCCCC1CCC(C(=O)NCC(c2ccco2)N2CCOCC2)CC1 (centres undefined)	22.4%	·	-5.4%
CCN1C(=S)N[C@@H](c2cccs2)C(C(=O)OC)=C1C	3.98µM*	·	20µM*
Cc1cc(C)nc(SCCN(C)C)n1	-11.2%	3.5%	6.0%
CCC[C@@H](CN[C@@H](CNC)[C@H](C)CC)NCC1CCC(C(C)(C)C)CC1 (some centres undefined)	11.2µM*	·	?
CN(C)/N=C/c1ccc(P(c2ccc(/C=N/N(C)C)o2)c2ccc(/C=N/N(C)C)o2)o1	?	1.4%	?
Cc1ccc(S(=O)(=O)/N=C2/C=C(Sc3ncn[nH]3)C(=O)c3ccccc32)cc1	3.55µM*	-1.2%	3.55µM*
O=C(NCc1ccccc1)c1nc[nH]c1C(=O)NCc1ccccc1	-22.8%	-0.5%	?
CC(=O)Nc1cccc(NC(=O)CSc2nnc(NC(=O)c3ccco3)s2)c1	-2.8%	·	-2.7%
CC(=O)Nc1ccc2ccccc2c1	32.9%	17.9%	5.1%
Cn1c(N2CCOCC2)cc(=O)n(C)c1=O	7.2%	-2.0%	-4.9%
CCOC(=O)c1nn(-c2cc(C(=O)OC)cc(C(=O)OC)c2)cc1O	7.4%	-2.7%	-5.5%
CC(C)c1nnc(NC(=O)c2ccc(S(=O)(=O)N3CCOCC3)cc2)s1	14.8%	-4.2%	9.0%
CC(C)Oc1ccc(C(=O)Nc2nnc(SCC(=O)N3CCOCC3)s2)cc1	3.16µM*	-0.5%	1.78µM*
COc1ccccc1N1CCN(S(=O)(=O)c2ccc(-n3cnnn3)cc2)CC1	?	·	-14.8%
O=[N+]([O-])c1cccc(-c2ccc(C(=S)N3CCN(c4ccc(F)cc4)CC3)o2)c1	6.5%	-1.8%	-13.7%
Nc1nc2ccccc2n1/N=C/c1ccc(Br)cc1	-1.9%	-3.1%	-2.4%
O=C(CNC(=O)c1ccccc1)N=Nc1c(O)[nH]c2ccc(Br)cc12	-40.6%	·	?
COc1ccccc1NC(=S)N1CCCC1	-0.1%	-1.4%	-4.2%
COc1ccc(CNC(=O)COc2ccc([N+](=O)[O-])cc2)cc1	15.4%	-0.8%	2.8%
CCc1ccc(N2C(=O)CC(N(CC3CCCO3)C(=O)/C=C/C(=O)O)C2=O)cc1 (centres undefined)	10.5%	-3.1%	-10.7%
Cc1cc(N/N=C/c2ccc(Cl)cc2Cl)nc(NCc2ccccc2)n1	?	-4.1%	?
CCN1CNC(=S)N(C(C)c2ccccc2)C1 (centres undefined)	10µM*	2.3%	12.6µM*
COc1cccc(CN2CCN(c3nc4nonc4nc3N3CCCCC3)CC2=O)c1	-1.5%	·	-22.2%
SMILES	RORg inh	KinaseGlo FLuc	Gal4-VP16 FLuc
O=C1CCCC2=C1C(c1ccccc1)NC(=S)N2 (centres undefined)	-0.7%	-0.2%	-21.1%
O=C(c1cc(C(F)(F)F)cc(C(F)(F)F)c1)N1CCC2(CC1)CN(c1ncccn1)C2	23.8%	-2.2%	2.7%
CC1(C)c2ssc(=S)c2-c2ccccc2N1C(=O)CSC1=NCCS1	11.2µM*	-7.8%	0.0%
Cc1ccc2c(c1)cc1c(=O)n(CC(=O)NCCN3CCCC3)nc(C)n12	-7.1%	·	7.6%
COc1ccc(NC(=O)Cn2c(=O)oc3cc(S(=O)(=O)N4CCCC4)ccc32)cc1	23.6%	·	-8.0%
CN(C)C(=S)Nc1ccc(Cc2ccncc2)cc1	-23.1%	·	-5.6%
Cc1ccc(C(=O)NNC(=O)c2ccc3ccccc3c2O)cc1	14.1µM*	·	10µM*
NC(=O)CC(NC(=O)c1ccccc1)c1ccc(N2CCN(c3ccc(F)cc3)CC2)c([N+](=O)[O-])c1 (centres undefined)	12.9%	·	22.4µM*
O=C(Cc1ccccc1)NNC(=S)Nc1ccccc1	?	-6.1%	-16.7%
CCc1ccc(NC(=S)Nc2cccc3cnccc23)cc1	11.2µM*	2.4%	?
CC(C)(C)Nc1oc(-c2ccccc2)nc1-c1ccccc1F	-0.8%	0.5%	-1.3%
COc1ccc(-c2cn3c(C)c(C(=O)Nc4cc(NC(C)=O)ccc4OC)sc3n2)cc1	12.6µM*	1.9%	?
O=C(Nc1nc2ccc(SC(F)F)cc2s1)c1ccc(NS(=O)(=O)c2ccc(F)c(F)c2)cc1	-15.8%	2.8%	?
COc1ccc(S(=O)(=O)N2CCCC(C(=O)Nc3cccc(C(C)=O)c3)C2)cc1 (centres undefined)	?	2.8%	4.47µM*
COC(=O)N/N=C/c1cc(Cl)cc(Cl)c1OCc1ccccc1	-11.4%	1.9%	-14.5%
CN(C)C(=S)Nc1ccc2c(c1)OCCO2	-7.6%	·	7.3%
C/C(=N\Nc1ccccn1)c1ccc(OC(F)F)cc1	14.1µM*	-0.3%	?
COc1cc(C=O)ccc1OCc1ccccc1Br	10µM*	-12.6%	11.2µM*
O=S1(=O)CCC(n2nccc2-c2ccccc2)C1 (centres undefined)	1.0%	·	-16.1%
CCOc1cc(/C=C2\SC(=N)N(c3nccs3)C2=O)ccc1OCCN1CCOCC1	0.562µM*	1.3%	2.82µM*
Cc1ccc(CC(=O)N/N=C/c2ccc(OC(=O)c3ccc([N+](=O)[O-])cc3)cc2)cc1	-0.6%	1.2%	11.1%
FC(F)Oc1ccc(/C=N/NC(=S)Nc2cc(C(F)(F)F)ccc2Cl)cc1	1.26µM*	-1.3%	5.62µM*
Cc1ccc2c(c1)CC[C@H]1CC(=O)CC[C@@]21C	17.5%	0.8%	7.7%
O=C(/C=C/c1ccc(Br)cc1)c1ccc(NC2=NCCCS2)cc1	?	-10.6%	?
FC(F)(F)c1cnc(-c2cnc(-c3ccccn3)nc2)c(Cl)c1	5.62µM*	-19.2%	-10.8%
SMILES	RORg inh	KinaseGlo FLuc	Gal4-VP16 FLuc
COC(=O)C1=C(C)N(C2CCCCC2)C(=O)/C1=C\c1cccs1	18.3%	-0.6%	9.4%
COc1ccc(-c2nc(-c3ccc4c(c3)OCO4)[nH]c2-c2ccc(OC)cc2)cc1	-19.3%[10 µM]	-0.9%	-3.2%
CC1CCCN(c2nc(N(C)c3ccccc3)nc(N)c2[N+](=O)[O-])C1 (centres undefined)	44.5%	·	0.8%
COc1ccccc1NS(=O)(=O)c1cccc(C(=O)N/N=C/c2c(C)nn(-c3ccccc3)c2N2CCCC2)c1	28.6%	2.4%	-14.0%
Cc1ccc(Nc2nc(/N=C/NO)n[nH]2)cc1C	?	-0.8%	-2.6%
COc1cc(C(=O)Nc2cccc3c2CCCC3)cc(OC)c1OC	31.0%	·	-7.5%
O=c1cc(CN2CCN(c3cccc(C(F)(F)F)c3)CC2)nc2sccn12	22.6%	·	-15.6%
CCCc1cnc(NCCNCC(O)COc2ccc(Cl)c(Cl)c2)nc1 (centres undefined)	-0.3%	·	2.0%
COc1cc(/C=N/n2c(C)n[nH]c2=S)ccc1OCc1ccc(F)cc1	3.98µM*	-1.4%	12.6%
Cc1ccc(OCC(=O)NC(=S)Nc2ccc(Br)cn2)cc1	?	·	3.8%
CCc1ccc(OCC(=O)NC(NC(=S)Nc2ccc(C)cc2C)C(Cl)(Cl)Cl)cc1 (centres undefined)	10µM*	-3.0%	?
COc1ccc(NS(=O)(=O)c2ccc(O)c(C(=O)OCC(=O)NC(C)C3CC4CCC3C4)c2)cc1 (centres undefined)	?	0.1%	-3.7%
O=C(Nc1nc2ccccc2s1)c1cnccn1	3.16µM*	7.94µM*	5.01µM*
C/C(CC(=O)Nc1ccccn1)=N\NC(=O)c1ccc(C)cc1	-27.8%	5.6%	-2.1%
